High-throughput results: PubChem BioAssay, several laboratories
A1 inh: caspase 3/7 activation in MEF A1-2A-BIM cells, primary screen, A1 inhibitor project, cell-based, luminescence, HTS | Caspase-Glo 3/7 luminescence, 3 h; percent of clofoctol response, vehicle zero | caspase activation, % (no concentration beside the values) | hit rate 0.066% among 330,000;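 active = over half of replicate activation scores above 10%, or exactly half above 10 with the replicate mean above 10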
ALR H2O2 inh: inhibitors of human ALR sulfhydryl oxidase, primary screen, biochemical, H2O2 detection, HRP-luminol luminescence, single point; purified ALR, DTT oxidation; FAD-linked sulfhydryl oxidase ALR (Homo sapiens), P55789; inhibition, % (concentration not given with the values); hit rate 3.8% among 290,000;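 active = mean replicate inhibition above about 79%, with every replicate also reaching it, limit read from the data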
Efflux pump mplx: inhibitors of Candida efflux pumps in yeast, primary screen, S. cerevisiae, Nile Red, multiplex | inhibition, % at 10 µM | AID 485275, 2010 | S. cerevisiae Candida pump triplex | hit rate 0.44% among 330,000;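 active = plate passing quality check with inhibition over a set limit, or well fluorescence over plate mean plus 4 SD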;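 note: Nile Red retained in pooled yeast measured as flow cytometry median fluorescence; 0% = buffer negative control and 100% = Enniatin B positive control; higher means more Nile Red kept so more efflux inhibition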
VLA-4 inh: inhibition in human VLA-4 binding assay, primary screen, VLA-4 allosteric modulator project, MLPCN library, flow cytometry, VLA-4 expressing cells | hit rate 0.2% among 330,000 | Integrin alpha-4 (Homo sapiens), P13612 | ligand binding flow cytometry | AID 2557, 2010 | inhibition, % (about 7 µM as worked out from the volumes in the protocol); in the data active = inhibition above about 50%
AHR activator: AHR activators, primary screen, cell-based, luminescence, luciferase reporter, human. hit rate 2.5% among 320,000. AID 2796, 2010. AHR-responsive luciferase reporter cells. activation, % at 5 µM. Aryl hydrocarbon receptor (Homo sapiens), P35869; in the data active = activation above about 47%;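 note: 0% = vehicle wells and 100% = reference agonist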
SUMO Mot1 rescue: yeast Mot1-301 growth rescue at high temperature, primary screen, SUMOylation pathway inhibitor project, S. cerevisiae, ATP luminescence, 38.5C; hit rate 1% among 320,000; S. cerevisiae Mot1-301 growth rescue; percent above DMSO median, 100 means doubled; growth rescue, % at 18.8 µM;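 active = every valid replicate shows activation above 250% relative to neutral control wells; inactive = the rest, any valid replicate at or below 250%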;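 note: OY570 slx delta 5 strain wells were the positive control but not used for scaling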
VLA-4 mod pick: retest of VLA-4 allosteric modulators, confirmation, cell-based, cherry-picked plates, U937, HUTS-21 LIBS antibody | shares compounds with VLA-4 inh | inhibition, % at 6.7 µM | hit rate 2% among 1,300 | U937 cells, HUTS-21 LIBS mAb binding, flow cytometry; LDV ligand present at threefold Kd; in the data active = inhibition above about 40%;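 note: 0% = ligand without compound and 100% = no ligand background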
Numbers without * were called inactive. Most compounds without a hit are left out; they make up all but 7.2% or so of the library.

COc1ccccc1-c1nnc(SCC(=O)NC2CCCCC2)o1 was read as A1 inh 0, ALR H2O2 inh -3, Efflux pump mplx 0, VLA-4 inh -1, AHR activator 22 and SUMO Mot1 rescue -5.
Cc1cc(C)n(-c2nc(NC(C)C)nc(NC(C)C)n2)n1 was read as A1 inh 2, ALR H2O2 inh 12, Efflux pump mplx 0, VLA-4 inh 57*, AHR activator 3, SUMO Mot1 rescue -7 and VLA-4 mod pick 5.
For Cc1noc(C)c1CSc1ncnc2sc(C)c(C)c12 the results were A1 inh -2, ALR H2O2 inh -1, Efflux pump mplx 0, VLA-4 inh -6, AHR activator -2 and SUMO Mot1 rescue 2.
CCC(C)(C)NC(=O)c1cc([N+](=O)[O-])ccc1N1CCOCC1 was read as A1 inh -1, Efflux pump mplx 0, VLA-4 inh 2, AHR activator -2 and SUMO Mot1 rescue 7.
For CCc1cccc(C)c1NC(=O)C1CCN(C(=O)c2ccc([N+](=O)[O-])cc2)CC1 the results were A1 inh -1, ALR H2O2 inh -4, Efflux pump mplx 0, VLA-4 inh 56*, AHR activator 1, SUMO Mot1 rescue -5 and VLA-4 mod pick 1.
Screening Cc1ccc(C)c(NC(=S)NC(NC(=O)N(C)C)C(Cl)(Cl)Cl)c1 (stereo not given) returned A1 inh 0, ALR H2O2 inh 3, Efflux pump mplx 0, VLA-4 inh 2, AHR activator 0 and SUMO Mot1 rescue 5.
For NC(=S)N(c1ccccc1)c1ccccc1 the results were A1 inh 0, ALR H2O2 inh -3, Efflux pump mplx 0, VLA-4 inh 0, AHR activator 1 and SUMO Mot1 rescue 1.
COc1ccc(CNC(=O)C/C(C)=N/NC(=O)COc2ccccc2)cc1 was read as A1 inh 0, Efflux pump mplx 0, VLA-4 inh 7, AHR activator 1 and SUMO Mot1 rescue 0.
Cc1ccc(NC(=O)C(C)c2ccc(-c3ccccc3)c(F)c2)cc1 (stereo not given) was read as A1 inh 0, ALR H2O2 inh -2, Efflux pump mplx 0, VLA-4 inh 88*, AHR activator 2, SUMO Mot1 rescue 44 and VLA-4 mod pick -1.
For O=C(CN1C(=O)c2ccccc2S1(=O)=O)NC1CC2CCC1C2 (stereo not given) the results were A1 inh 0, ALR H2O2 inh inconclusive, Efflux pump mplx 0, VLA-4 inh 51*, AHR activator 3, SUMO Mot1 rescue 298 and VLA-4 mod pick 5.
`Cc1cc(C)n2nc(C(=O)OCC(=O)NNC(=O)c3ccccc3)nc2n1` gave A1 inh 1, ALR H2O2 inh -1, Efflux pump mplx 0, VLA-4 inh -10, AHR activator -1 and SUMO Mot1 rescue -10.
Screening Cc1ccc(NC(=O)c2cc(N3C(=O)C=CC3=O)ccc2N2CCOCC2)cc1Cl returned A1 inh 15*, ALR H2O2 inh 22, Efflux pump mplx 0, VLA-4 inh 83*, AHR activator 8, SUMO Mot1 rescue 179 and VLA-4 mod pick 52*.
Screening COc1cccc2cc(C(=O)NCCN3CCOCC3)c(=O)oc12 returned A1 inh 0, ALR H2O2 inh 0, Efflux pump mplx 0, VLA-4 inh 41, AHR activator 2, SUMO Mot1 rescue 22 and VLA-4 mod pick -18.
`O=C(COc1ccccc1)Nc1ccccc1C(=O)NCc1ccco1` gave A1 inh -2, Efflux pump mplx 0, VLA-4 inh 58*, AHR activator 3, SUMO Mot1 rescue -29 and VLA-4 mod pick 0.
